Experimental data reported in PubChem BioAssay (EPA / NIEHS).
Calls of active or inactive are those of the source. The calls were made as follows: active = hit-call score of the fitted dose curve at least 0.9, where 1 is the maximum; inactive = score below 0.9.

Assays:
[1] = read-out: TIMP metallopeptidase inhibitor 2 (TIMP2), TIMP2 (gene 7077); assay: BSK_KF3CT_TIMP2: BioMAP Diversity Plus: KF3CT Assay for TIMP metallopeptidase inhibitor 2 (TIMP2) Biomarker Activity (AID 2283071); conditions: primary human keratinocytes with fibroblasts; actives raise or lower the signal
Outline: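 Measurements come from ELISA detection of TIMP-2 at 24 hours in a dosed human keratinocyte and foreskin fibroblast co-culture. DMSO serves as negative control and baseline.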

[2] = read-out: Transforming growth factor beta 1 (TGFb1), TGFB1 (gene 7040); assay: BSK_KF3CT_TGFb1: BioMAP Diversity Plus: KF3CT Assay for Transforming growth factor beta 1 (TGFb1) Biomarker Activity (AID 2283072); conditions: primary human keratinocytes with fibroblasts; actives raise or lower the signal
Outline: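 TGF-b1 ELISA on a 24 h dosed co-culture of human keratinocytes and foreskin fibroblasts; cytotoxicity tracked in parallel cultures by SRB staining.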

[3] = read-out: Matrix Metallopeptidase 9 (MMP9), MMP9 (gene 4318); assay: BSK_KF3CT_MMP9: BioMAP Diversity Plus: KF3CT Assay for Matrix Metallopeptidase 9 (MMP9) Biomarker Activity (AID 2283074); conditions: primary human keratinocytes with fibroblasts; actives raise or lower the signal;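 as to AC50: MMP9 protein level quantified by ELISA in the co-culture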
Outline: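 MMP-9 quantified by ELISA after 24 h chemical treatment of primary human skin keratinocyte/fibroblast co-cultures; gain or loss fitted against DMSO, with parallel SRB staining (0.1% SRB, 560 nm) for overt cytotoxicity.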

[4] = read-out: urokinase plasminogen activator (uPA), PLAU (gene 5328); assay: BSK_KF3CT_uPA: BioMAP Diversity Plus: KF3CT Assay for urokinase plasminogen activator (uPA) Biomarker Activity (AID 2283075); conditions: primary human keratinocytes with fibroblasts; actives raise or lower the signal
Outline: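 ELISA read-out of uPA 24 h after dosing human skin keratinocytes co-cultured with foreskin fibroblasts. Signal change fitted both ways relative to DMSO; sulforhodamine B on parallel cultures marks overt cytotoxicity.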

[5] = read-out: CD40, CD40 (gene 958); assay: BSK_LPS_CD40: BioMAP Diversity Plus: LPS Assay for CD40 Biomarker Activity (AID 2283076); conditions: primary human HUVEC with PBMC; actives raise or lower the signal
Outline: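 ELISA readout of CD40 in HUVEC/PBMC co-culture (BSK_LPS system), 24 h post-dosing; bidirectional curve fit, DMSO baseline; parallel SRB total-protein staining for cytotoxicity.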

[6] = read-out: E-selectin (Homo sapiens) (UniProt P16581); assay: BSK_LPS_Eselectin: BioMAP Diversity Plus: LPS Assay for Eselectin Biomarker Activity (AID 2283077); conditions: primary human HUVEC with PBMC; actives raise or lower the signal
Outline: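 ELISA readout of E-selectin, 24 h post-dose, HUVEC + PBMC co-culture (LPS system). Gain or loss of signal vs DMSO baseline, bidirectional fit.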

[7] = read-out: Interleukin-8 (IL8), CXCL8 (gene 3576); assay: BSK_LPS_IL8: BioMAP Diversity Plus: LPS Assay for Interleukin-8 (IL8) Biomarker Activity (AID 2283078); conditions: primary human HUVEC with PBMC; actives raise or lower the signal
Outline: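 HUVEC + PBMC co-culture, LPS-activated; test chemicals dosed, IL-8 read by ELISA at 24 h. Bidirectional curve fit vs DMSO baseline (gain or loss of signal).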

[8] = BSK_LPS_SRB: Viability Assessment in the BioMAP Diversity Plus: LPS Assay (AID 2283079); conditions: primary human HUVEC with PBMC;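 also: total protein by sulforhodamine B absorbance as a cytotoxicity measure; measured one day after compound addition; fitted in both directions against DMSO so loss or gain of signal counts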
Outline: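 HUVEC + PBMC co-culture, LPS-stimulated; compound 24 h. 10% TCA fix, 0.1% SRB stain, A560. Bidirectional fit vs DMSO.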

[9] = read-out: Interleukin-1 alpha (IL1a), IL1A (gene 3552); assay: BSK_LPS_IL1a: BioMAP Diversity Plus: LPS Assay for Interleukin-1 alpha (IL1a) Biomarker Activity (AID 2283080); conditions: primary human HUVEC with PBMC; actives raise or lower the signal
Outline: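 HUVEC/PBMC co-culture, LPS system; 24 h after dosing; IL-1a by ELISA; gain or loss of signal fitted bidirectionally vs DMSO baseline.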

[10] = read-out: Monocyte Chemoattractant Protein-1 (MCP1), CCL2 (gene 6347); assay: BSK_LPS_MCP1: BioMAP Diversity Plus: LPS Assay for Monocyte Chemoattractant Protein-1 (MCP1) Biomarker Activity (AID 2283081); conditions: primary human HUVEC with PBMC; actives raise or lower the signal;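 as to AC50: secreted MCP-1 protein quantified by ELISA in culture supernatant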
Outline: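 ELISA read-out of MCP-1 after 24 h chemical dosing of a human umbilical vein endothelial cell/peripheral blood mononuclear cell co-culture stimulated with LPS. Gain or loss of signal fitted relative to DMSO controls.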

[11] = BSK_LPS_PGE2: BioMAP Diversity Plus: LPS Assay for Prostaglandin E2 (PGE2) Biomarker Activity (AID 2283082); conditions: primary human HUVEC with PBMC; actives raise or lower the signal;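 as to AC50: secreted prostaglandin E2 measured by ELISA in LPS-stimulated co-culture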
Outline: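 Primary human endothelial cells and blood mononuclear cells, co-cultured with LPS, receive test chemical; PGE2 ELISA follows at 24 h, with SRB-stained parallel cultures flagging cytotoxicity.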

[12] = read-out: Macrophage colony-stimulating factor (MCSF), CSF1 (gene 1435); assay: BSK_LPS_MCSF: BioMAP Diversity Plus: LPS Assay for Macrophage colony-stimulating factor (MCSF) Biomarker Activity (AID 2283083); conditions: primary human HUVEC with PBMC; actives raise or lower the signal
Outline: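 HUVEC + PBMC co-culture (human primary), 24 h post-dose; M-CSF by ELISA; gain/loss of signal fitted bidirectionally vs DMSO baseline.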

[13] = read-out: Tissue Factor, F3 (gene 2152); assay: BSK_LPS_TissueFactor: BioMAP Diversity Plus: LPS Assay for Tissue Factor Biomarker Activity (AID 2283084); conditions: primary human HUVEC with PBMC; actives raise or lower the signal
Outline: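 HUVEC/PBMC co-culture, LPS-activated; CD142 ELISA read 24 h post-dose; bidirectional curve fit vs DMSO negative control.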

[14] = read-out: Tumor necrosis factor (Homo sapiens) (UniProt P01375); assay: BSK_LPS_TNFa: BioMAP Diversity Plus: LPS Assay for Tumour Necrosis Factor alpha (TNFa) Biomarker Activity (AID 2283085); conditions: primary human HUVEC with PBMC; actives raise or lower the signal;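 as to AC50: TNFa protein level quantified by ELISA in the co-culture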
Outline: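 ELISA-based TNFa endpoint in a human endothelial–PBMC co-culture sampled 24 h post-exposure. Curves were fitted in both directions using DMSO as baseline of activity.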

[15] = read-out: Vascular cell adhesion molecule 1 (VCAM1), VCAM1 (gene 7412); assay: BSK_LPS_VCAM1: BioMAP Diversity Plus: LPS Assay for Vascular cell adhesion molecule 1 (VCAM1) Biomarker Activity (AID 2283086); conditions: primary human HUVEC with PBMC; actives raise or lower the signal
Outline: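 Measured by ELISA: VCAM-1 in LPS-activated HUVEC/PBMC co-cultures 24 h after treatment. Values reflect bidirectional fitting with DMSO as baseline.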

[16] = read-out: CD38, CD38 (gene 952); assay: BSK_SAg_CD38: BioMAP Diversity Plus: SAg Assay for CD38 Biomarker Activity (AID 2283087); conditions: primary human HUVEC with PBMC; actives raise or lower the signal
Outline: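 Measures CD38 on a human endothelial/PBMC co-culture driven by SEB and TSST-1, 24 h after compound exposure, using ELISA with fluorescence detection; DMSO defines baseline for bidirectional curve fitting.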

[17] = read-out: CD40, CD40 (gene 958); assay: BSK_SAg_CD40: BioMAP Diversity Plus: SAg Assay for CD40 Biomarker Activity (AID 2283088); conditions: primary human HUVEC with PBMC; actives raise or lower the signal
Outline: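 HUVEC/PBMC co-culture, 24 h post-dose; CD40 by ELISA, fluorescence intensity; bidirectional fit vs DMSO negative control.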

[18] = read-out: CD69, CD69 (gene 969); assay: BSK_SAg_CD69: BioMAP Diversity Plus: SAg Assay for CD69 Biomarker Activity (AID 2283089); conditions: primary human HUVEC with PBMC; actives raise or lower the signal;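 as to AC50: cell surface CD69 protein quantified by ELISA with fluorescence detection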
Outline: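 HUVEC co-cultured with PBMC were dosed with chemical, and CD69 was measured by ELISA with fluorescence read-out 24 h later. Bidirectional curve fitting used DMSO as negative control and activity baseline.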

[19] = read-out: Monocyte Chemoattractant Protein-1 (MCP1), CCL2 (gene 6347); assay: BSK_SAg_MCP1: BioMAP Diversity Plus: SAg Assay for Monocyte Chemoattractant Protein-1 (MCP1) Biomarker Activity (AID 2283090); conditions: primary human HUVEC with PBMC; actives raise or lower the signal
Outline: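 Values derive from bidirectional fitting of ELISA-measured MCP1 against DMSO controls. Readings were taken 24 h after dosing human vascular endothelial cells co-cultured with peripheral blood mononuclear cells under superantigen stimulation.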

[20] = read-out: C-C motif chemokine 2 (Homo sapiens) (UniProt P13500); assay: BSK_KF3CT_MCP1: BioMAP Diversity Plus: KF3CT Assay for Monocyte Chemoattractant Protein 1 (MCP1/CCL2) Biomarker Activity (AID 2283073); conditions: primary human keratinocytes with fibroblasts; actives raise or lower the signal
Outline: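 KF3CT skin co-culture (keratinocytes/foreskin fibroblasts), 24 h post-dose; MCP-1 by ELISA; gain/loss of signal fit bidirectionally vs DMSO baseline.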

Measured: AC50

Chain of E-selectin (Homo sapiens) (P16581 whole entry, looked up): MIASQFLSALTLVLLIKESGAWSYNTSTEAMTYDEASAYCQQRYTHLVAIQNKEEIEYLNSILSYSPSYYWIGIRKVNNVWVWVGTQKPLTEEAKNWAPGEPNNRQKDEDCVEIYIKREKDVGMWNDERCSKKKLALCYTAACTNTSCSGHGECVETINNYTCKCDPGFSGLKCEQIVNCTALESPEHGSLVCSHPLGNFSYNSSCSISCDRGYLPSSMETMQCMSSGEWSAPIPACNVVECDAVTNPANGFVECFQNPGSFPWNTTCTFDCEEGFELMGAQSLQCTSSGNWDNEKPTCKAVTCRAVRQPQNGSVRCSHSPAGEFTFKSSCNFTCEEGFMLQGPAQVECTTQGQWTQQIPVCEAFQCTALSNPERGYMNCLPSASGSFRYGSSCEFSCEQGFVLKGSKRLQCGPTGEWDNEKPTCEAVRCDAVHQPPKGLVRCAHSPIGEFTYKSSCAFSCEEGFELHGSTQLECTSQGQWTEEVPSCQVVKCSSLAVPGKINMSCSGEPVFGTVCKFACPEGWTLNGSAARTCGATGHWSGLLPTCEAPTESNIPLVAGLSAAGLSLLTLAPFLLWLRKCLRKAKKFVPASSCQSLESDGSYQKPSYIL
Chain of Tumor necrosis factor (Homo sapiens) (P01375 whole entry, looked up): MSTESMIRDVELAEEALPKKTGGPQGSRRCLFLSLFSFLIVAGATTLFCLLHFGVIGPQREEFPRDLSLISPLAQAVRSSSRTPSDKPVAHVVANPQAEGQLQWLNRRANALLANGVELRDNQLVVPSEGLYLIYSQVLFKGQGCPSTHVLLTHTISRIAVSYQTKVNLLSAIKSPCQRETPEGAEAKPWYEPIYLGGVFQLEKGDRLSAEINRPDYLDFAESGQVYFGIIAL

CC(C)(C)C(O)(CCc1ccc(Cl)cc1)Cn1cncn1 (stereo not drawn)
not listed: [20]
inactive: all other assays above

CC(C)N(Cc1ccccc1)C(=O)C(C)(C)C
not listed: [3] | [19]
inactive: all other assays above

O=Cc1ccco1
not listed: [20]
inactive: all other assays above

[Cl-].[Cl-].[Hg+2]
inactive: [9] | [10] | [11] | [19]
active: [1] 29.2 µM | [2] 7.74 µM | [20] 20 µM | [4] 13.1 µM | [5] 38.8 µM | [6] 37 µM | [7] 30.9 µM | [8] 20 µM | [12] 31.7 µM | [14] 33 µM | [15] 28.2 µM | [16] 36.6 µM | [17] 32 µM | [18] 36.8 µM

Oc1ccc2ccc3cccc4ccc1c2c34
inactive: [20] | [4]
active: [1] 31.3 µM | [2] 31.7 µM | [5] 20 µM | [6] 31.4 µM | [7] 30.5 µM | [8] 32 µM | [9] 29.2 µM | [10] 29.7 µM | [11] 4.03 µM | [12] 30.4 µM | [13] 34.4 µM | [14] 33 µM | [15] 35.3 µM | [16] 16.5 µM | [17] 23.3 µM | [18] 31.9 µM

COP(=S)(OC)SCN1C(=O)c2ccccc2C1=O
not listed: [3] | [13]
inactive: all other assays above

CCC12COCN1COC2
not listed: [13]
inactive: all other assays above

Clc1ccc(C(c2ccc(Cl)cc2)C(Cl)Cl)cc1
active: [1] 11.2 µM | [2] 9.57 µM | [20] 10.4 µM | [3] 10.2 µM | [4] 11.6 µM | [5] 29 µM | [6] 30.3 µM | [9] 28.6 µM | [10] 35.2 µM | [11] 28.5 µM | [12] 25.6 µM | [13] 37.8 µM | [14] 31.7 µM | [15] 30.5 µM | [16] 29.3 µM | [17] 26.2 µM | [18] 29.9 µM

CC(C)(OOC(C)(C)c1ccccc1)c1ccccc1
inactive: [1] | [2] | [20] | [4] | [11] | [13]
active: [5] 34.6 µM | [6] 34 µM | [7] 30.1 µM | [8] 36.8 µM | [9] 29.2 µM | [10] 30.4 µM | [12] 32.5 µM | [14] 31.7 µM | [15] 30.7 µM | [16] 33.5 µM | [17] 31 µM | [18] 31.6 µM | [19] 33 µM

COC(=O)c1ccccc1N
not listed: [3] | [13] | [19]
inactive: all other assays above

CCCCC(CC)COC(=O)c1ccc(C(=O)OCC(CC)CCCC)c(C(=O)OCC(CC)CCCC)c1 (stereo not drawn)
not listed: [3] | [13] | [19]
inactive: all other assays above

Oc1ccccc1Cl
not listed: [3] | [13] | [19]
inactive: all other assays above

Cc1ccc([N+](=O)[O-])cc1
not listed: [3]
inactive: all other assays above

CC(O)CCO (stereo not drawn)
not listed: [3] | [19]
inactive: all other assays above
